In PubChem BioAssay (NCATS):
Results filed as inconclusive are left out. Where a call stands in place of a potency, no number is given. Unmarked numbers belong to inactive results. Active and inactive are the calls of the source. The call rests on the fitted dose curve; in most records, active means well fitted curve in the direction sought with a large enough effect; inconclusive means small, poorly fitted or top-dose-only effect, or another doubt; inactive means no such curve, though single readings can be large; an effect the other way counts as inactive or inconclusive.

Assays:
[1] = molecular target: Rap guanine nucleotide exchange factor 3 (Homo sapiens) (UniProt O95398); assay: Confirmatory qHTS for antagonist of cAMP-regulated guanine nucleotide exchange factor 3 (EPAC1) (AID 1645880); further: nearly all actives have a fitted effect of over 55% in size; further: potency means the concentration at half of the fitted maximal effect
Summary of the method: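 Released BODIPY-GDP fluoresces less than Rap1-bound BODIPY-GDP; the signal is followed at 480/540 nm at 5-min intervals over 30 min, after 5 min at room temperature. Reactions contain 100 nM EPAC1, 250 nM RAP1B-BODIPY-GDP and 50 uM GDP; results are normalized to ATA and DMSO.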

[2] = molecular target: Rap guanine nucleotide exchange factor 3 (Homo sapiens) (UniProt O95398); assay: Confirmatory qHTS for agonist of cAMP-regulated guanine nucleotide exchange factor 3 (EPAC1) (AID 1645881); further: nearly all actives have a fitted effect of over 75% in size; further: potency means the concentration at half of the fitted maximal effect;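 on activation: EPAC1 catalysed release of BODIPY-GDP from Rap1B seen as fluorescence loss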
[3] = molecular target: Rap guanine nucleotide exchange factor 4 (Homo sapiens) (UniProt Q8WZA2); assay: Confirmatory qHTS for agonist of cAMP-regulated guanine nucleotide exchange factor 4 (EPAC2) (AID 1645884);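 further: nucleotide exchange releases bodipy-GDP from Rap1 and this lowers its fluorescence; nearly all actives have a fitted effect of over 65% in size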; further: potency means the concentration at half of the fitted maximal effect
[4] = molecular target: Rap guanine nucleotide exchange factor 4 (Homo sapiens) (UniProt Q8WZA2); assay: Confirmatory qHTS for antagonist of cAMP-regulated guanine nucleotide exchange factor 4 (EPAC2) (AID 1645885); further: nearly all actives have a fitted effect of over 25% in size; further: potency means the concentration at half of the fitted maximal effect
[5] = molecular target: Rap guanine nucleotide exchange factor 3 (Homo sapiens) (UniProt O95398); assay: Counterscreen qHTS for antagonist of cAMP-regulated guanine nucleotide exchange factor 3 (EPAC1) (AID 1645888)
Summary of the method: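 Rap1B-BODIPY-GDP 250 nM + GDP 50 uM; cpds 7-pt, final 9.74 nM–152 uM (activator mode) or from 7.32 nM upwards (inhibitor mode); RT; FI 480/540 nm at 5 and 30 min, then ± cAMP, reread.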

Rap guanine nucleotide exchange factor 3 (Homo sapiens), sequence (O95398 whole entry, looked up): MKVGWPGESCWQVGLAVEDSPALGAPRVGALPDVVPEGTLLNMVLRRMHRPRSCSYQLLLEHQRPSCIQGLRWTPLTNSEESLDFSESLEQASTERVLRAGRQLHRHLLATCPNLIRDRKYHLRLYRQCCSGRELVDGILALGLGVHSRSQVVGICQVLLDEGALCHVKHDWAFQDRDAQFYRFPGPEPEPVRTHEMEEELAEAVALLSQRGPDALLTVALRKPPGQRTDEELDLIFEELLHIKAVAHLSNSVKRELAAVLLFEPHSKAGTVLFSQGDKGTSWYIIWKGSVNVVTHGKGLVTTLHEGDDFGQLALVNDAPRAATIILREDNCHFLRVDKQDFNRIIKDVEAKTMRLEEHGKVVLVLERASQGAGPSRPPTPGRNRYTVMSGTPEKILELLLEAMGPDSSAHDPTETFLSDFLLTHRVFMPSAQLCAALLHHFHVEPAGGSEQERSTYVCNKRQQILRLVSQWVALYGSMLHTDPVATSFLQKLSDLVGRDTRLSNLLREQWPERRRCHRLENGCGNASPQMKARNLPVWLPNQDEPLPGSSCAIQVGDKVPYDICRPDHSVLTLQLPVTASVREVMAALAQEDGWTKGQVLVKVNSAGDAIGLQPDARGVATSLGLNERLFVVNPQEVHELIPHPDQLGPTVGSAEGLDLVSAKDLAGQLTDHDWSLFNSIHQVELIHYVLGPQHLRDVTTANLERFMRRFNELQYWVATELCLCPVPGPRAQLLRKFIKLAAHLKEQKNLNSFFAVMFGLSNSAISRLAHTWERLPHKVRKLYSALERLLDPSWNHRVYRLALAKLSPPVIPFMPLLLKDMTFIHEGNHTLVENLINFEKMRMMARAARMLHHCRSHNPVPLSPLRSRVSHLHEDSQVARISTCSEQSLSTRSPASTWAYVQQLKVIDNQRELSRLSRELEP
Rap guanine nucleotide exchange factor 4 (Homo sapiens), sequence (Q8WZA2 whole entry, looked up): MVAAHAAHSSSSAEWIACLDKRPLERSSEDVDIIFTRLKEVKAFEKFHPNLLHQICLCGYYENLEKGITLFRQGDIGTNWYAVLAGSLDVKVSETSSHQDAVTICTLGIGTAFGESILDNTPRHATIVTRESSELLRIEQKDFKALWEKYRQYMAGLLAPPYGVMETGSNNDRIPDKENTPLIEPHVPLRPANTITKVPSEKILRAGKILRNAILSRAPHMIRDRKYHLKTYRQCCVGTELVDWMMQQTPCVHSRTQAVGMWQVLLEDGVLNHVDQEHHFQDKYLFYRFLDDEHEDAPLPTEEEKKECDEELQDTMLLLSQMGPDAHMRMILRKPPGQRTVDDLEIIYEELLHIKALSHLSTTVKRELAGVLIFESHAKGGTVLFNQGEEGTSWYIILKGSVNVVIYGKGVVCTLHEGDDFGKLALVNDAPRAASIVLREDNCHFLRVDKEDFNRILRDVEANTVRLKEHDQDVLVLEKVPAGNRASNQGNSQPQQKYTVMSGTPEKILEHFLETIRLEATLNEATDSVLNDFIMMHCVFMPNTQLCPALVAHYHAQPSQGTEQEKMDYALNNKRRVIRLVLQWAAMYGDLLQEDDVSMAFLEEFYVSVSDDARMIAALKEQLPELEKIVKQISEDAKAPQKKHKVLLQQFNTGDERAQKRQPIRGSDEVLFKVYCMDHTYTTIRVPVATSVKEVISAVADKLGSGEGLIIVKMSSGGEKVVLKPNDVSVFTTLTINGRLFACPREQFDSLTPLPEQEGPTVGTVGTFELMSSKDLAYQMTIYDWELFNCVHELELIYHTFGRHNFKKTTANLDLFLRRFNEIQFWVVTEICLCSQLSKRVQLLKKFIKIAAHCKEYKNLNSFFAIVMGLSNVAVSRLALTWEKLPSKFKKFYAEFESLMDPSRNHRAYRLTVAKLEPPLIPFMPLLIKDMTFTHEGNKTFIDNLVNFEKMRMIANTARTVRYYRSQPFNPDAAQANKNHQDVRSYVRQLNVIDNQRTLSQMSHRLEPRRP

Row | Structure (SMILES) | Potency [1] | Potency [2] | Potency [3] | Potency [4] | Potency [5] | activation [3] | activity change, negative = inhibition [5] | outcome [4]
1 | Cc1cc(N)c2cc(NC(=O)/C=C/c3ccccc3Cl)ccc2n1 | 37.9 µM (active) | 100 µM (active) | 56.2 µM (active) | inactive | inactive |  |  | 
2 | CSc1nnc(-c2ccccc2)c(-c2ccccc2)n1 | inactive | inactive | inactive | 19 µM (active) | inactive |  |  | 
3 | COc1ccc(Cl)cc1N1C(=O)C2CCCN2C1c1ccccc1F (stereo not given) | inactive | inactive | inactive | inactive | inactive |  |  | 
4 | O=C(/C=C/c1ccco1)c1cccc([N+](=O)[O-])c1 | 42.6 µM (active) | inactive | inactive | inactive | inactive |  |  | 
5 | COc1ccc(S(=O)(=O)N2CCOC23CCN(S(=O)(=O)c2cccs2)CC3)cc1 | inactive | inactive |  | inactive |  | 4.26% [at 17.1 µM, percent relative to cAMP agonist control] | -10.2% [at 30.8 µM] | 
6 | Cc1ccc(S(=O)(=O)/N=C2/NC(=O)/C(=C/c3ccccc3)S2)cc1 | 42.6 µM (active) | inactive | inactive | inactive | inactive |  |  | 
7 | Cc1cc(O)c(C(=O)/C=C/c2cccc([N+](=O)[O-])c2)c(=O)o1 | 33.8 µM (active) | inactive | inactive | inactive | inactive |  |  | 
8 | COc1ccc(OCc2nc3ccccc3n2Cc2ccccc2Cl)cc1 | inactive | inactive | inactive | inactive | inactive |  |  | 
9 | COc1cc(C)ccc1S(=O)(=O)N1CCCCCC1 | inactive | inactive | inactive | inactive | inactive |  |  | 
10 | COC(=O)c1cc2sc(C)cc2n1Cc1ccccc1 | inactive | inactive | inactive | inactive | inactive |  |  | 
11 | Fc1ccc(C(Nc2ccccn2)c2c[nH]c3ccccc23)cc1 (stereo not given) | inactive | inactive |  | inactive |  | 7.5% [at 17.1 µM, percent relative to cAMP agonist control] | -2.83% [at 30.8 µM] | 
12 | COC(=O)c1ccc2c(=O)n3nc(Nc4cc(OC)ccc4OC)sc3nc2c1 | inactive | inactive | inactive | inactive | inactive |  |  | 
13 | CCc1ccccc1NC(=O)c1cc2sc(Cl)cc2n1CC | inactive | inactive | inactive | inactive | inactive |  |  | 
14 | CCOc1ccc(C(=O)NCC(=O)NCC(c2ccco2)N2CCCCC2)cc1OCC (stereo not given) | inactive | inactive |  | inactive |  | -0.0767% [at 17.1 µM, percent relative to cAMP agonist control] | -4.11% [at 30.8 µM] | 
15 | NC(=O)COC(=O)/C=C/c1ccc2ccccc2n1 | inactive | inactive | inactive | inactive | inactive |  |  | 
16 | O=C(N/N=C\c1cc([N+](=O)[O-])ccc1N1CCCC1)c1ccccn1 | inactive | inactive |  | inactive |  | 3.56% [at 17.1 µM, percent relative to cAMP agonist control] | -14.6% [at 30.8 µM] | 
17 | O=C(c1ccc2nc(N3CCOCC3)sc2c1)N1CCC(Cc2ccccc2)CC1 | inactive | inactive | inactive | inactive | inactive |  |  | 
18 | S=C(Nc1ccccc1)Nc1ccccn1 | inactive | inactive |  | inactive |  | 9.11% [at 17.1 µM, percent relative to cAMP agonist control] | 9.21% [at 30.8 µM] | 
19 | Cc1c(C(=O)N2c3ccccc3CC2C)oc2ccccc12 (stereo not given) | inactive | inactive | inactive | inactive | inactive |  |  | 
20 | COc1cc(/C=C/C(=O)OCC(=O)Nc2oc(C)c3c(C)n[nH]c(=O)c23)ccc1OC(F)F | inactive | inactive | inactive | inactive | inactive |  |  | 

Row | Structure (SMILES) | Potency [1] | Potency [2] | Potency [3] | Potency [4] | Potency [5] | activation [3] | activity change, negative = inhibition [5] | outcome [4]
21 | COc1ccccc1Sc1nc(-c2ccccc2)ncc1OC | inactive | inactive |  | inactive |  | 11.6% [at 17.1 µM, percent relative to cAMP agonist control] | 8.06% [at 30.8 µM] | 
22 | O=C(Cc1ccccc1Cl)Nc1ccc(S(=O)(=O)Nc2nccs2)cc1 | inactive | inactive | inactive | inactive | inactive |  |  | 
23 | CC(SC1=NCCN1S(=O)(=O)c1ccc(F)cc1)c1ccccc1 (stereo not given) | inactive | inactive | inactive | 12 µM (active) | inactive |  |  | 
24 | Cc1cc(C)c(OCC(=O)Nc2ccccc2N2CCCCC2)c(C)c1 | inactive | inactive | inactive | inactive | inactive |  |  | 
25 | O=C(Nc1ccccc1N1CCOCC1)c1cccc2c(Br)cccc12 | inactive | inactive | inactive | inactive | inactive |  |  | 
26 | CCOC(=O)C(C)n1cnc2c(nnn2-c2cccc(Cl)c2)c1=O (stereo not given) | inactive | inactive |  | inactive |  | 0% [at 17.1 µM, percent relative to cAMP agonist control] | -28.5% [at 30.8 µM] | 
27 | Oc1ccc(-c2csc(Nc3cccnc3)n2)cc1 | inactive | inactive |  | inactive |  | 0.321% [at 17.1 µM, percent relative to cAMP agonist control] | -8.51% [at 30.8 µM] | 
28 | CC(=O)C1=C(C)OC2(O)c3ccccc3C(=O)C12O (stereo not given) | inactive | inactive |  | inactive |  | 4.3% [at 17.1 µM, percent relative to cAMP agonist control] | -10.4% [at 30.8 µM] | 
29 | CCOc1ccc(NCc2nc3ccccc3n2CCOc2ccccc2)cc1 | inactive | inactive |  | inactive |  | 16.9% [at 17.1 µM, percent relative to cAMP agonist control] | 4.92% [at 30.8 µM] | 
30 | CCOc1ncccc1C(=O)Nc1ccc(C)c(S(=O)(=O)N2CCCCCC2)c1 | inactive | inactive | inactive | inactive | inactive |  |  | 
31 | Cc1ccccc1OCCC(=O)OCC(=O)NC1CCCCC1 | inactive | inactive |  | inactive |  | 3.43% [at 17.1 µM, percent relative to cAMP agonist control] | 6.94% [at 30.8 µM] | 
32 | Cc1ccc(-n2c(SCC(=O)N/N=C/c3ccccc3C(=O)O)nnc2-c2ccc(Cl)cc2)cc1 | inactive | inactive | inactive | inactive | inactive |  |  | 
33 | CC(C)(C)c1cc(-c2csc(Nc3ccccc3)[n+]2Cc2ccc(C(=O)O)cc2)cc(C(C)(C)C)c1O | 67.5 µM (active) | inactive | inactive | 84.9 µM (active) | inactive |  |  | 
34 | O=C(c1ccc(Br)o1)N1CCN(c2ccc3nnc(-c4ccc(F)cc4)n3n2)CC1 | inactive | inactive |  | inactive |  | -1.27% [at 17.1 µM, percent relative to cAMP agonist control] | -4.8% [at 30.8 µM] | 
35 | COc1ccc(S(=O)(=O)N2CCOC23CCN(S(=O)(=O)c2ccc(F)cc2C)CC3)cc1 | inactive | inactive | inactive | inactive | inactive |  |  | 
36 | Cc1ccc(S(=O)(=O)N(C)C)cc1NC(=O)CSc1nc2ncc(Cl)cc2[nH]1 | inactive | inactive | inactive |  | inactive |  |  | inactive [at 12.7 µM]
37 | CC(C)OC1(c2ccccc2)OC(=O)c2ccccc21 (stereo not given) | inactive | inactive | inactive | inactive | inactive |  |  | 
38 | Cc1occc1-c1nnc(SCC(=O)Nc2c(F)cccc2F)n1C | inactive | inactive | inactive | inactive | inactive |  |  | 
39 | CC(=O)N1CCc2nc3sc(C(=O)Nc4ccc(Cl)cc4F)c(N)c3c(C(F)(F)F)c2C1 | inactive | inactive | inactive |  | inactive |  |  | inactive [at 12.7 µM]
